# Reference: PubChem BioAssay AID1906 (The Scripps Research Institute Molecular Screening Center, 2009)
# Out of some 300,000 compounds screened, about 1,500 (0.5%) were called active. The list comes from a sample in which actives are over-represented; it also holds similar structures and randomly drawn compounds. Unmarked numbers belong to inactive results.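 How the source made its calls: active means inhibition above the mean of all tested compounds plus 3 SD, set per screening campaign (cut at about 17% in these data); inactive means the rest.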
# Test system: cathepsin L1 (Fasciola hepatica)
# Test: Fasciola hepatica cathepsin L1 inhibitors, primary screen, counter-screen for PFM18AAP inhibitor project, biochemical, QFRET, fluorogenic peptide substrate (AID 1906);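 further: 0% = plate median of test compound wells and 100% = 1 µM Z-Phe-Ala-diazomethylketone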
# Settings: recombinant F. hepatica cathepsin L1, Z-Leu-Arg-MCA fluorescence; at 5.96 µM; hits give high values
row,Compound,inhibition
1,COc1ccc(Cl)cc1C(=O)NCC#N,21% (active)
2,O=C(NCc1ccco1)/C(=C/c1ccco1)NC(=O)c1ccccc1,8.99%
3,COc1cc(OC)c(C2=NOC(C(=O)Nc3c(C)n(C)n(-c4ccccc4)c3=O)C2)cc1Cl (centres undefined),4.46%
4,CCn1ccnc1CN(C)Cc1nc(-c2ccc3c(c2)OCO3)no1,-4.87%
5,Cc1cc(C(F)F)nn1CC(=O)NC1CCCCCC1,-2.79%
6,O=c1[nH]c(/C=C/c2cccc(Br)c2)nc2ccccc12,49.9% (active)
7,CC(OC(=O)CNC(=O)c1cccc(F)c1)C(=O)NC1CCCCC1C (centres undefined),46.5% (active)
8,Cc1ccc(OCCNC(=O)CCNS(=O)(=O)c2ccc(Br)cc2)cc1,0.55%
9,OCCNc1nc(Nc2ccc(Cl)c(Cl)c2)nc2ccccc12,2.53%
10,COc1ccc(C(C)NC(=O)C23CC4CC(CC(C4)C2)C3)cc1 (centres undefined),-3.76%
11,CC12CCC(=O)N1C(C(=O)Nc1ccc(F)c(F)c1F)CS2 (centres undefined),2.04%
12,O=C(NNc1ccccn1)c1ccc(Cl)nc1,1.75%
13,COc1ccc(OC)c(NC(=O)c2cccc(S(=O)(=O)N3CCN(C(C)=O)CC3)c2)c1,-1.16%
14,CCC(NC(=O)c1ccccc1NC(=O)c1ccccc1)C(=O)NNC(=O)CSc1nc2ccccc2o1 (centres undefined),31.7% (active)
15,COc1ccc(-n2nc(C(=O)NCC(=O)N3CCN(c4ccccc4OC)CC3)c3ccccc3c2=O)c(OC)c1,0.09%
16,CCN(C(=O)CN1CCN(Cc2ccccc2)CC1)c1c(N)n(Cc2ccccc2)c(=O)[nH]c1=O,-1.57%
17,COc1cccc(-c2cc3nc4c(c(N5CCC6(CC5)OCCO6)n3n2)CCCC4)c1,1.28%
18,CC(OC(=O)CCC(=O)c1ccccc1)C(=O)Nc1ccc(F)cc1 (centres undefined),-70.5%
19,N#Cc1c(N2CCCCC2)nc(N)c2c(N)nc(SCC(=O)O)cc12,1.83%
20,COC(=O)N(NC(=O)C(O)(C(C)C)C(C)C)c1ccccc1,-0.72%
21,O=C(Nc1cccc2c1CCCC2)c1ccc(F)cc1,-0.12%
22,CS(=O)(=O)c1ccc(Cl)c(NC(=O)COC(=O)c2ncc(Cl)c(Cl)c2Cl)c1,-5.36%
23,O=C(CSCc1cccs1)N1CCCC1,-3.58%
24,CCn1cnc2scc(-c3ccc(C)c(C)c3)c2c1=O,0.4%

row,Compound,inhibition
1,CC(=O)Nc1ccc(CN2CCN(Cc3ccc(F)c(F)c3)C(CCO)C2)cc1 (centres undefined),-1.18%
2,O=C(O)CSCC(=O)Nc1cccc(C(F)(F)F)c1,16.9% (active)
3,COc1ccc(NC(=O)NCCN2CCN(c3ccc(C)cc3)CC2)c(Cl)c1,2.74%
4,O=C(O)c1cccnc1NC1CCCC1,1.66%
5,Cc1ccc2sc(N(CCN(C)C)C(=O)/C=C/c3cccs3)nc2c1C,0.9%
6,COc1ccc(CCNC(=O)COC(=O)C2CCCCC2)cc1,-2.54%
7,CC1CC(C)CN(CCC(=O)Nc2ccc3c(c2)CCC3)C1 (centres undefined),40.7% (active)
8,CCOc1cc(C2/C(=C(/O)c3ccc(S(=O)(=O)N4CCCCC4)cc3)C(=O)C(=O)N2CCOC)ccc1O (centres undefined),2.14%
9,CCC1Oc2ccccc2N(CC(=O)NCCCN2CCN(CC)CC2)C1=O (centres undefined),1.49%
10,O=C(CSc1nc2ccccc2[nH]1)Nc1nc(-c2ccccc2)c(-c2ccccc2)o1,17.5% (active)
11,CCOC(=O)c1c(NC(=O)CCl)sc(C(=O)N(CC)CC)c1C,41.2% (active)
12,COc1ccc(Cl)cc1C(=O)NCc1cn(C)nc1C,-1.11%
13,CC(C)Nc1nc(N(c2ccccc2)c2ccccc2)nc(-n2ccnc2)n1,-0.83%
14,CC(N=Cc1nc(-c2ccccc2)oc1O)c1ccccc1 (centres undefined),1.73%
15,COC(=O)c1scc(S(=O)(=O)C(C)(C)C)c1-n1cccc1,-3.59%
16,C/C(CCC(=O)OC[C@H]1O[C@H](C#Cc2ccccc2)C=C[C@@H]1Oc1ccc(C)cc1)=N\OC[C@@H](O)[C@H]1O[C@@H]2OC(C)(C)O[C@@H]2[C@H]1O,-0.48%
17,Cc1ccc(C(=O)N2CCN(C(=O)N3CCOCC3)CC2)cc1,1.67%
18,Cc1cccc(NC(=O)CSc2nnc(CCNC(=O)OC(C)(C)C)o2)c1C,-2.25%
19,CCc1ccccc1NC(=O)CSc1nnc([C@@H](NC(=O)OC(C)(C)C)C(C)C)o1,25.9% (active)
20,Cn1cccc1/C=C1\SC(=S)N(NC(=O)c2ccc(Cl)cc2)C1=O,1.38%
21,Cc1ccc(O/C=C2\OC(=O)c3ccccc32)cc1,2.38%
22,COC(=O)[C@H](C)NC(=O)Nc1ccc(OC(F)(F)F)cc1,-1.87%
23,CC(Sc1nc2cc(Cl)ccc2s1)C(=O)Nc1ccc2c(c1)OCO2 (centres undefined),-3.27%
24,COc1cccc(OCc2nnc3n2N=C(c2ccccc2)C(CC(=O)O)S3)c1 (centres undefined),-0.13%

row,Compound,inhibition
1,O=C1c2ccccc2-c2ncnc3c(N4CCOCC4)cc(N4CCOCC4)c1c23,3.65%
2,O=C(NCc1ccco1)c1nc(-c2ccccc2)n(-c2ccccc2)n1,-1.81%
3,CCc1noc(C)c1C(=O)N1CCCC(N2CCN(c3ccc(F)cc3)CC2)C1 (centres undefined),-0.72%
4,Cc1ccc(N(C(=O)c2snc(C(N)=O)c2N)C(C(=O)NCC2CCCO2)c2c[nH]c3ccccc23)cc1 (centres undefined),-0.55%
5,COc1cc(OC)nc(NC(=O)CCl)n1,19.4% (active)
6,COc1ccc(N2CCN(C(C)=C3C(=O)c4ccccc4C3=O)CC2)cc1,0.37%
7,CCOC(=O)C1=C(c2ccc(OC)cc2)C(=O)c2ccccc2C1=O,28.8% (active)
8,COc1ccc(CNC(=O)CCN2C(=O)c3ccccc3C2=O)cc1,-1.89%
9,O=C(COc1ccccc1)Nc1cc2c3c(c1)CC(=O)N3CCC2,-2.44%
10,C/C(=N\NC(N)=S)c1cccnc1,35.1% (active)
11,COc1ccccc1CCNC(=O)CN1C(=O)NC2(CCCC2)C1=O,-1.76%
12,COc1cccc2sc(N(CCCN(C)C)C(=O)C(c3ccccc3)c3ccccc3)nc12,1.13%
13,CCCCC(O)(CCCC)C(=O)NN(C(=O)CCl)c1ccccc1,18.1% (active)
14,O=C(N/N=C/c1ccc([N+](=O)[O-])o1)c1cn(-c2ccccc2)nc1-c1ccc(F)cc1,1.54%
15,C[C@H](NC(=O)OC(C)(C)C)c1nnc(SCC(=O)Nc2ccc(Br)cc2)o1,9.5%
16,Cc1cccc(-n2c(SCC(=O)Nc3cccc(S(=O)(=O)NC4=NCCCCC4)c3)nc3ccccc3c2=O)c1C,0.48%
17,O=C1CC2(CCN(C(=O)COc3ccc(F)cc3)CC2)Oc2ccccc21,-0.88%
18,Cc1cccc(NC(=O)c2cc(S(=O)(=O)N3CCC4(CC3)OCCO4)ccc2F)c1,-2.65%
19,COc1ccccc1C(=O)Nc1ccc(OCc2nnc3c4ccccc4c(C)nn23)cc1,-0.1%
20,COc1ccc(/C=N/NC(=O)C(C)N(c2ccc(OC)cc2)S(C)(=O)=O)cc1 (centres undefined),-4.5%
21,COC(=O)C1=C(NC(=O)C(C)(C)C)CCS1,-1.55%
22,CCN(Cc1ccccc1)C(=O)Cc1ccc(OC)c(S(=O)(=O)N2CCOCC2)c1,-0.92%
23,CN(Cc1ccccc1)C(=O)CSc1nc2ccccc2[nH]1,2.91%
24,Cc1ccccc1-c1ccc(Nc2ccc(C(=O)N3CCOCC3)cc2)nn1,0.35%

row,Compound,inhibition
1,COc1ccc(CN(C)C(=O)CC(c2ccccc2)c2ccccc2)cc1,2.03%
2,CC(=O)N1CCc2c(sc(NC(=O)CCS(=O)(=O)c3ccc(C)cc3)c2C(N)=O)C1,-1.1%
3,O=C1C(Cl)=C(N2CCOCC2)C(=O)N1c1ccccc1,42.9% (active)
4,CN(CC(=O)Nc1cccc(F)c1)C(=O)C1CSC2(C)CCC(=O)N12 (centres undefined),-4.97%
5,Cc1ccc(S(=O)(=O)CC(=O)Nc2sc(C)c(C)c2C(N)=O)cc1,17.8% (active)
6,Cc1ccc(NC(=O)Nc2cccnc2)cc1,-1.42%
7,COc1ccc(C(C(=O)NC2CCCCC2)N(C(=O)c2snc(C(N)=O)c2N)c2ccccc2OC)cc1 (centres undefined),-2.13%
8,COc1ccc(C(C(=O)NC2CCCCC2)N(C(=O)CCl)c2ccccc2Cl)cc1 (centres undefined),25.3% (active)
9,O=C(Cc1ccccc1)Nc1cccc(NC(=O)c2ccccc2)c1,-2.42%
10,O=c1c([N+](=O)[O-])cccn1Cc1ccc(F)cc1Cl,-4.32%
11,Oc1oc(-c2ccccc2Br)nc1/C=N/c1ccccn1,53.9% (active)
12,COc1cc(C2C(N3C(=O)c4ccccc4C3=O)C(=O)N2c2ccc(C)c(C)c2)cc(OC)c1OC (centres undefined),3.07%
13,Cc1cc(C)nc(N(C#N)CC(=O)Nc2ccccc2)n1,1.63%
14,COc1ccc(NC(=O)COC(=O)CNC(=O)C2CCCCC2)cc1,32.3% (active)
15,COC(C/C=C/C(=O)[C@@H](C)OCc1ccccc1)OC,-1.49%
16,COc1cc(OC)nc(N/N=C(\c2ccccc2)c2ccncc2)n1,1.22%
17,Cc1ccccc1OCc1nnc(SCC(=O)N2c3ccccc3Sc3ccc(Cl)cc32)o1,1.54%
18,COc1ccc(Cl)cc1NC(=O)CCN1CCOCC1,-1.4%
19,O=C(O)CC1(CC(=O)Nc2cccc(C(F)(F)F)c2)CCCC1,-5.07%
20,CC(=O)c1cc(C#N)c(N2CC(C)OC(C)C2)nc1C (centres undefined),20% (active)
21,CCN(CC)C(=O)CSc1nc2ccccc2o1,-2.89%
22,Cc1cc(C)cc(OCc2nnc(SCC(=O)Nc3ccccc3)o2)c1,2.58%
